Assay outcomes (PubChem BioAssay)
D3 antag = qHTS of D3 Dopamine Receptor Antagonist: qHTS. D(3) dopamine receptor (Homo sapiens), P35462. max response, negative = inhibition, %. 360,000 tested, 2.5% active. AID 652054, 2013. D3R cells, DiscoveRx beta-arrestin luminescence, antagonist mode; stronger effect = lower value; in the data active means max response below about -50%; inconclusive means no clear call, values can overlap the other calls; further: on the % scale 0 is the no-effect control and ±100 the full control effect
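Cells plated overnight at 1500 cells/well, then exposed to library compounds with dopamine controls for 90 minutes at 37 degrees C. DiscoveRx reagent added for 30–60 minutes at room temperature; luminescence read, quantitative HTS format.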
D3 ag = qHTS of D3 Dopamine Receptor Agonist: qHTS | D3R DiscoveRx beta-arrestin cells, luminescence, 90 min | D(3) dopamine receptor (Homo sapiens), P35462 | max activation, % | 410,000 tested, 0.58% active; in the data active means max activation above about 30%; further: 0% is about no effect
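Agonist mode: compounds and dopamine controls were applied to plated cells for 90 min at 37 degrees C after an overnight attachment at 1500 cells/well. Luminescent read-out followed 30 - 60 minutes at room temperature with DiscoveRx detection reagent.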
D1 potentiator = Potentiators of Human D1 Dopamine Receptor: qHTS; potentiation, % at 10 µM; HEK293 TREx D1 cells, calcium flux, dopamine EC20 potentiation; AID 504651, 2011; 360,000 tested, 0.036% active; D(1A) dopamine receptor (Homo sapiens), P21728; in the data active means potentiation above about 30%; further: 0% is about no effect
Target sequence (P21728 whole entry, looked up): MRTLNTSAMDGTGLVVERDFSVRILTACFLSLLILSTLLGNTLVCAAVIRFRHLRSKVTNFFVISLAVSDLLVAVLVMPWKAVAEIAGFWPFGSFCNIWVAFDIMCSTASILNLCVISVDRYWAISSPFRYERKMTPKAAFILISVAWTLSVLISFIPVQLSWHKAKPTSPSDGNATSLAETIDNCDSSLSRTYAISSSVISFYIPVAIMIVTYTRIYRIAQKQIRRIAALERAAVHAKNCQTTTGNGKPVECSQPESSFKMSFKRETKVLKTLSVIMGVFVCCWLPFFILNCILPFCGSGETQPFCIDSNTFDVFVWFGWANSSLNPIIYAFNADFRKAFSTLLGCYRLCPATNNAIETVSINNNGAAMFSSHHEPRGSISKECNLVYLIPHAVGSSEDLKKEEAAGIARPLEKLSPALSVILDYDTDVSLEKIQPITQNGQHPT
D1 antag = Antagonist of Human D 1 Dopamine Receptor: qHTS; HEK293 TREx D1 cells, calcium flux, dopamine EC80; stronger effect = lower value; activity change, negative = inhibition, % at 10 µM; 360,000 tested, 3.2% active; in the data active means activity change below about -30%; further: on the % scale 0 is the no-effect control and ±100 the full control effect
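Inducible Hek293 Trex D1 cells (tetracycline, overnight, 30 C). Calcium dye 30–90 min RT. Antagonist mode: EC80 dopamine added after 180 s compound read.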
D1 ag = Allosteric Agonists of the Human D1 Dopamine Receptor: qHTS | AID 504660, 2011 | HEK293 T-REx D1 cells, calcium flux, agonist mode | D(1A) dopamine receptor (Homo sapiens), P21728 | 360,000 tested, 1% active | activation, % at 2 µM; in the data active means activation above about 30%; further: 0% is about no effect
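Inducible HEK293 T-REx D1 cells, force-coupled to calcium signalling, were plated at 4000 cells/well with tetracycline and held overnight at 30 C. After no-wash calcium dye loading, compound-evoked calcium rise over 180 s flagged agonists.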
Numbers without * were called inactive; ? = inconclusive; · = not tested or not shown; ! = not active in a repeat. Compounds with a hit are over-represented: about 6% of the library has one in this group of screens.

SMILES | D3 antag | D3 ag | D1 potentiator | D1 antag | D1 ag
COc1cc(C(=O)NC(=S)N2CCN(C)CC2)cc(OC)c1OC | 9 | 8 | · | · | ·
Cn1cccc1CNC(=S)Nc1ccccc1Cl | -3 | -16 | -10 | -42* | 4
Cc1ccc(Nc2ncnc3c2nnn3Cc2ccccc2)cc1 | 5 | 30* | 0 | 7 | 4
O=C(N/N=C/c1cc2c(cc1Br)OCO2)c1cc2ccccc2o1 | -107* | -29 | 1 | 11 | 1
CN1C[C@@H]2[C@@H]3C(=O)N(Cc4ccccc4)C(=O)[C@@H]3[C@](C)(C1=O)N2C(=O)c1ccc(Br)cc1 | 26 | 0 | · | · | ·
COCCNC(=O)c1ccc(CSCc2cccc(Cl)c2)o1 | -11 | -1 | 1 | 6 | 0
COc1ccc(OC)c(NC(=O)N2CCN(S(=O)(=O)c3ccc4c(ccn4C)c3)CC2)c1 | · | -14 | 0 | 11 | 2
CCC(C(=O)NCCc1ccc(OC)c(OC)c1)n1nc(C)c2sc3ccccc3c2c1=O (stereo not given) | · | -3 | -2 | -10 | 3
CCCNC(=O)CSc1nccn1Cc1ccc(OC)cc1 | 0 | -4 | -2 | -13 | 4
Cc1cc(C)c(-c2csc(NC(=O)C3=COCCO3)n2)c(C)c1 | -8 | -10 | -4 | -30* | 12
CC(Cc1cccs1)NC(=O)Nc1ccc([N+](=O)[O-])cc1 (stereo not given) | 0 | -7 | -4 | -35* | 24
COc1ccc(C(c2nnnn2CCc2ccccc2)N2CCN(C3CCCC3)CC2)cc1 (stereo not given) | -85* | 0 | 0 | 14 | 1
COC(=O)c1c(SC)nc2ccccc2c1OCc1ccc(C)cc1 | · | 40* | 1 | 7 | 12
CC(C)c1ccc(N(CC(=O)NCCSCc2ccco2)S(C)(=O)=O)cc1 | 1 | 0 | 5 | -61* | 2
CN(Cc1ccccc1)C(=O)c1[nH]cnc1C(=O)NCc1ccccc1 | 9 | 3 | -1 | · | -1
Cc1ccc(C(CC(=O)Nc2ccc(F)c(Cl)c2)N2Cc3ccccc3C2=O)cc1 (stereo not given) | · | -4 | -2 | -2 | -1
Cc1ccc(NC(=S)NC2CC3CCCC(C2)N3Cc2cccs2)cc1 (stereo not given) | -71* | -30 | -10 | -87* | 14
COc1ccc(OC)c(NC(=O)c2ccc(Cl)cc2)c1 | -18 | -8 | 10 | -36* | -1
Cc1ccc(CN2CCN(C3CCN(C(=O)Nc4ccc(C)cc4Cl)CC3)C(=O)C2=O)cc1 | · | -14 | 2 | 15 | -1
CCCN(Cc1cccs1)C(=O)Nc1ccc(Br)cc1F | · | -14 | -1 | -24 | -1
CC(C)C[C@H](NC(=O)CCCn1nnc2ccccc2c1=O)C(=O)O | -5 | 1 | -6 | -18 | 1
COCCN1C(=O)/C(=C/c2ccc(N3CCCC3)cc2C)SC1=S | 7 | 1 | 4 | -9 | 224*
CCOc1ccc(-n2c(SCc3ccccc3)nc3c([nH]c4ccccc43)c2=O)cc1 | · | -9 | 1 | -5 | 1
CCCCNC(=O)C1CCCN(S(=O)(=O)CCC)C1 (stereo not given) | · | -4 | 1 | -32* | -1
CC1C2CC(C(CN(C)C)/C2=N/O)C1(C)C (stereo not given) | 10 | 0 | -5 | -51* | 2
SMILES | D3 antag | D3 ag | D1 potentiator | D1 antag | D1 ag
Cc1oc(-c2ccccc2F)nc1CSCC(=O)NC1CCC(C)CC1 (stereo not given) | 16 | 2 | -8 | 9 | 8
O=C1C2C3C=CC(C3)C2C(=O)N1c1n[nH]c(-c2ccccc2)n1 (stereo not given) | -4 | 34* | -8 | 5 | 0
O=C(NCc1cccs1)C1CCN(C(=O)N2CCOc3ccc(Cl)cc32)CC1 | · | 6 | 4 | 5 | 7
COc1ccc(N=Nc2[nH]c3ccc(C)cc3c2O)cc1 | 7 | 7 | -7 | 5 | 0
COc1ccccc1OCCSc1nc2ccccc2n1CC(=O)O | -14 | -4 | · | · | ·
Cc1ccccc1Nc1sc(C(=O)c2ccc3c(c2)OCO3)c(N)c1S(=O)(=O)c1ccccc1 | · | -9 | 2 | 0 | 6
COc1ccc(/C=C/C(=O)c2ccc(Cl)s2)cc1O | -72* | -8 | -5 | -9 | 0
CCOC(=O)CSc1nc2ccc(NC(=O)c3ccccc3)cc2s1 | · | 1 | 0 | 4 | 4
Cc1cc(N2C3CCC2CC(O)(c2ccc(F)cc2)C3)nc(-c2ccccc2)n1 (stereo not given) | -60* | -23 | -3 | -14 | 7
Cc1ccc2c(c1)c1c3n2CCN(C(=O)c2ccc(C(F)(F)F)cc2)C3CCC1 (stereo not given) | · | 4 | -4 | -6 | 1
COc1cc(OC)c(NC2(c3ccccc3)C(=O)c3ccccc3C2=O)cc1Cl | · | 0 | -3 | -18 | -1
CSc1nc2sc3c(c2c(=O)n1C)CCC3 | 6 | 7 | -1 | -35* | 1
Cc1ccc2c(C)c(C(=O)N3CCC(C(N)=O)(N4CCCCC4)CC3)oc2c1C | 0 | -4 | · | · | ·
CCn1c(=O)c([N+](=O)[O-])c(Cl)c2ccccc21 | -115* | -23 | -4 | -9 | 1
CCN1C(=O)[C@@H]2[C@H](C1=O)[C@@H]1C(=O)Nc3ccccc3C(=O)N1[C@@H]2c1cccc(C)c1 | -28 | 45* | 5 | 4 | 0
Cc1ccc(CN2CCN(Cc3ccccc3)C(CCO)C2)s1 (stereo not given) | -53* | -13 | -2 | 2 | 3
CCNC(=O)COC(=O)c1cc(C)n(-c2ccccc2)c1C | 8 | 3 | 0 | -55* | 8
O=C(Nc1ccc2c(c1)C(=O)OC2)c1ccccc1Cl | 1 | -1 | -3 | -9 | 2
CN(C)[C@@H]1CCC[C@H]1OC(=O)C(c1ccccc1)c1ccccc1 | -53* | -10 | -4 | -6 | 6
C=CCNc1nc(NCC)nc(N2CCOCC2)n1 | 0 | 12 | -10 | -9 | 1
CC(OC(=O)Cc1c[nH]c2ccccc12)C(=O)NC1CCCCC1C (stereo not given) | 16 | -1 | -4 | -31* | 4
COc1ccc(CNC(=O)COC(=O)c2n[nH]c3ccccc23)cc1 | 0 | -2 | 5 | -6 | 2
O=S(=O)(Nc1ccccc1)c1ccc(Oc2ncc(C(F)(F)F)cc2Cl)cc1 | -63* | -1 | -2 | -3 | 32*
